From the supplement of paper PMC10849652
Targets with a hit are over-represented here; the source holds about 8,800 in all. About 0.5% of all pairs of compound and target were hits.

Columns and labels:
Test in all cases: log2 fold change, soluble protein after heating vs DMSO (PISA); higher = thermal stabilisation; K562 lysate, 10 uM; active = over 0.2 and 3.5 SD of the protein, either way, in both replicates (recomputed)
ibrutinib = compound: C=CC(=O)N1CCC[C@@H](n2nc(-c3ccc(Oc4ccccc4)cc3)c3c(N)ncnc32)C1 [ibrutinib]
Summary of the method: (§1)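 Values give the log-two fold change in thermal stability against solvent controls, from duplicates. Crude K562 extract at 1 mg/mL protein, made by dounce homogenisation in PBS pH 7.4 with 1 mM MgCl2, was treated with 10 μM compound for 30 min. After 3 min heating across 48°C-58°C, aliquots were pooled, adjusted to 0.5% NP-40 at 4°C and centrifuged at 21,000xg for 90 min. The supernatant was measured by TMTpro 16plex LC-MS/MS with channel sums equalised.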

[1] = compound: CC(=O)c1cnc2ccc(-c3cc(Cl)c(O)c(Cl)c3)nc2c1N[C@H]1CC[C@H](CN(C)C)CC1
Summary of the method: as §1

ralimetinib = compound: CC(C)(C)Cn1c(N)nc2ccc(-c3[nH]c(C(C)(C)C)nc3-c3ccc(F)cc3)nc21 [ralimetinib]
Summary of the method: as §1

[2] = compound: CC(C)(O)CC(=O)NCCn1ccc2ncnc(Nc3ccc(Oc4cccc(C(F)(F)F)c4)c(Cl)c3)c21
Summary of the method: as §1

[3] = compound: CC(C)C1=C2N=C(C=C(N2N=C1)NCC3=CC=CC=C3)NCCCCCCN
Summary of the method: as §1

[4] = compound: CC1=C(C(CC(=O)N1)C2=CC=C(C=C2)C(F)(F)F)C(=O)NC3=C(C=C4C(=C3)C=NN4)F
Summary of the method: as §1

[5] = compound: CC1=C(C2=C(C=C1)C(=O)C3=CC=CC=C3N2CCCN)C
Summary of the method: as §1

[6] = compound: CC1=C(C=C(C=C1)NC(=O)C2=CC(=CC=C2)C(C)(C)C#N)NC3=CC4=C(C=C3)N=CN(C4=O)C
Summary of the method: as §1

[7] = compound: CC1=C(C=C(C=C1)NC(=O)C2=CC(=CC=C2)N(C)C)NC(=O)C3=CC=C(C=C3)O
Summary of the method: as §1

[8] = compound: CC1=CC=C(C=C1)SC2=C3C=C(SC3=CN=C2)C(=O)N
Summary of the method: as §1

vemurafenib = compound: CCCS(=O)(=O)Nc1ccc(F)c(C(=O)c2c[nH]c3ncc(-c4ccc(Cl)cc4)cc23)c1F [vemurafenib]
Summary of the method: as §1

[9] = compound: CCCS(=O)(=O)Nc1ccc(F)c(C(=O)c2c[nH]c3ncc(Cl)cc23)c1F
Summary of the method: as §1

barasertib = compound: CCN(CCCOc1ccc2c(Nc3cc(CC(=O)Nc4cccc(F)c4)[nH]n3)ncnc2c1)CCOP(=O)(O)O [barasertib]
Summary of the method: as §1

[10] = compound: CC[C@@H]1C(=O)N(C)c2cnc(Nc3ccc(C(=O)NC4CCN(C)CC4)cc3OC)nc2N1C1CCCC1
Summary of the method: as §1

volasertib = compound: CC[C@@H]1C(=O)N(C)c2cnc(Nc3ccc(C(=O)N[C@H]4CC[C@H](N5CCN(CC6CC6)CC5)CC4)cc3OC)nc2N1C(C)C [volasertib]
Summary of the method: as §1

[11] = compound: CCn1c(C(=O)N(C2CC2)C2CC2)cc2c3c(ncn3C)c(Nc3cc(C)n(C)n3)nc21
Summary of the method: as §1

[12] = compound: CCn1cc(-c2ccnc3[nH]c(-c4cccc(CN(C)C)c4)cc23)c(-c2ccc(NC(=O)N(C)C)cc2)n1
Summary of the method: as §1

[13] = compound: CN1CCC(CNc2ccc3ncc(-c4cccc(OC(F)(F)F)c4)n3n2)CC1
Summary of the method: as §1

saracatinib = compound: CN1CCN(CCOc2cc(OC3CCOCC3)c3c(Nc4c(Cl)ccc5c4OCO5)ncnc3c2)CC1 [saracatinib]
Summary of the method: as §1

sotrastaurin = compound: CN1CCN(c2nc(C3=C(c4c[nH]c5ccccc45)C(=O)NC3=O)c3ccccc3n2)CC1 [sotrastaurin]
Summary of the method: as §1

Measured: log2 fold change

ARHGAP25 isoform 4 (UniProt P42331)
inactive: ibrutinib 0.016 | [1] 0.036 | ralimetinib 0.026 | [2] -0.003 | [3] -0.026 | [4] 0.064 | [5] -0.014 | [6] 0.117 | [7] 0.059 | [8] -0.006 | vemurafenib 0.021 | [9] 0.049 | barasertib 0.081 | [10] -0.045 | volasertib -0.029 | [11] -0.032 | [12] -0.012 | [13] 0.019 | saracatinib -0.034 | sotrastaurin 0.043

ARHGEF2 (UniProt Q92974)
inactive: ibrutinib 0.028 | [1] -0.003 | ralimetinib 0.043 | [2] 0.005 | [3] 0.014 | [4] 0.008 | [5] -0.034 | [6] 0.047 | [7] 0.018 | [8] 0.01 | vemurafenib -0.006 | [9] 0.013 | barasertib -0.002 | [10] 0 | volasertib -0.026 | [11] -0.021 | [12] -0.02 | [13] -0.003 | saracatinib 0.009 | sotrastaurin 0.027

AK1 (UniProt P00568)
inactive: ibrutinib -0.001 | [1] 0.006 | ralimetinib 0.006 | [2] -0.021 | [3] -0.029 | [4] -0.008 | [5] 0.043 | [6] -0.024 | [7] -0.002 | [8] 0.009 | vemurafenib 0.01 | [9] -0.036 | barasertib -0.012 | [10] -0.027 | volasertib 0.021 | [11] 0.017 | [13] -0.135 | saracatinib -0.012 | sotrastaurin -0.024
active: [12] 0.332

ADAR isoform 4 (UniProt P55265)
inactive: ibrutinib 0.152 | [1] -0.025 | ralimetinib 0.029 | [2] -0.019 | [3] -0.03 | [4] 0.018 | [5] 0.016 | [6] -0.002 | [7] 0.015 | [8] -0.021 | vemurafenib 0.077 | [9] 0.051 | barasertib 0.061 | [10] 0.011 | volasertib 0.003 | [11] 0.025 | [12] -0.001 | [13] -0.049 | saracatinib 0.04 | sotrastaurin 0.032

ALDH1B1 (UniProt P30837)
UniProt P30837, sequence (P30837 whole entry, looked up): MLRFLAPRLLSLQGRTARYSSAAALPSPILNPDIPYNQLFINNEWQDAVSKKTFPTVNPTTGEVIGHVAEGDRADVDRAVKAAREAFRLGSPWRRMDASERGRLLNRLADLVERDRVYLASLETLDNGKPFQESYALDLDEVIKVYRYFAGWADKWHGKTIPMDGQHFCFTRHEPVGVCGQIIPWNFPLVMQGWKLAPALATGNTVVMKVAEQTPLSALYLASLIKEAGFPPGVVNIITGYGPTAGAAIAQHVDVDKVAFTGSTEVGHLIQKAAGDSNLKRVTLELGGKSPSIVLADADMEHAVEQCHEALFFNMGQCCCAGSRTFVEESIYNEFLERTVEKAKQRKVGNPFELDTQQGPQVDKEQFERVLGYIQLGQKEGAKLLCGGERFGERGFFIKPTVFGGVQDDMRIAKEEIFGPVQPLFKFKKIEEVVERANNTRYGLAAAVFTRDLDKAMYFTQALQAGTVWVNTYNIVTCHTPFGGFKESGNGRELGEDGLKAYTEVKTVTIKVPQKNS
inactive: ibrutinib 0.008 | [1] 0.086 | ralimetinib 0.019 | [2] 0.02 | [3] 0.056 | [4] -0.024 | [5] -0.005 | [6] -0.018 | [7] -0.014 | [8] -0.018 | vemurafenib 0.008 | [9] 0.017 | barasertib -0.022 | [10] 0.029 | volasertib -0.013 | [11] -0.062 | [12] -0.015 | [13] 0.108 | saracatinib 0.011 | sotrastaurin 0.022

AMD1 (UniProt P17707)
active: [1] 0.464
inactive: ibrutinib -0.031 | ralimetinib -0.02 | [2] -0.013 | [3] -0.054 | [4] 0.019 | [5] -0.015 | [6] 0.155 | [7] -0.023 | [8] -0.119 | vemurafenib 0.096 | [9] -0.01 | barasertib 0.064 | [10] 0.036 | volasertib -0.014 | [11] 0.117 | [12] -0.129 | [13] 0.127 | saracatinib 0.013 | sotrastaurin -0.002

AKR1B1 (UniProt P15121)
inactive: ibrutinib 0.023 | [1] -0.015 | ralimetinib 0.031 | [2] -0.029 | [3] -0.033 | [4] -0.013 | [5] 0.091 | [6] -0.038 | [7] 0.028 | [8] 0.004 | vemurafenib 0.006 | [9] 0.024 | barasertib 0.02 | [10] 0.072 | volasertib -0.015 | [11] 0.008 | [12] -0.054 | [13] 0.116 | saracatinib 0.065 | sotrastaurin -0.012

ACYP1 (UniProt P07311)
UniProt P07311, sequence (P07311 whole entry, looked up): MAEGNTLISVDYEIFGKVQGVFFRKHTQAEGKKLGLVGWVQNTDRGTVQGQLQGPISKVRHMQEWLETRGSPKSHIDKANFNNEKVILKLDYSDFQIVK
inactive: ibrutinib 0.056 | [1] 0.027 | ralimetinib 0 | [2] -0.024 | [3] -0.011 | [4] -0.021 | [5] 0.015 | [6] -0.013 | [7] -0.024 | [8] 0.021 | vemurafenib -0.038 | [9] -0.024 | barasertib 0.024 | [10] -0.005 | volasertib 0.032 | [11] 0.006 | [13] -0.082 | saracatinib 0.003 | sotrastaurin -0.032
active: [12] 0.284

AKAP11 (UniProt Q9UKA4)
UniProt Q9UKA4, sequence (Q9UKA4 whole entry, looked up): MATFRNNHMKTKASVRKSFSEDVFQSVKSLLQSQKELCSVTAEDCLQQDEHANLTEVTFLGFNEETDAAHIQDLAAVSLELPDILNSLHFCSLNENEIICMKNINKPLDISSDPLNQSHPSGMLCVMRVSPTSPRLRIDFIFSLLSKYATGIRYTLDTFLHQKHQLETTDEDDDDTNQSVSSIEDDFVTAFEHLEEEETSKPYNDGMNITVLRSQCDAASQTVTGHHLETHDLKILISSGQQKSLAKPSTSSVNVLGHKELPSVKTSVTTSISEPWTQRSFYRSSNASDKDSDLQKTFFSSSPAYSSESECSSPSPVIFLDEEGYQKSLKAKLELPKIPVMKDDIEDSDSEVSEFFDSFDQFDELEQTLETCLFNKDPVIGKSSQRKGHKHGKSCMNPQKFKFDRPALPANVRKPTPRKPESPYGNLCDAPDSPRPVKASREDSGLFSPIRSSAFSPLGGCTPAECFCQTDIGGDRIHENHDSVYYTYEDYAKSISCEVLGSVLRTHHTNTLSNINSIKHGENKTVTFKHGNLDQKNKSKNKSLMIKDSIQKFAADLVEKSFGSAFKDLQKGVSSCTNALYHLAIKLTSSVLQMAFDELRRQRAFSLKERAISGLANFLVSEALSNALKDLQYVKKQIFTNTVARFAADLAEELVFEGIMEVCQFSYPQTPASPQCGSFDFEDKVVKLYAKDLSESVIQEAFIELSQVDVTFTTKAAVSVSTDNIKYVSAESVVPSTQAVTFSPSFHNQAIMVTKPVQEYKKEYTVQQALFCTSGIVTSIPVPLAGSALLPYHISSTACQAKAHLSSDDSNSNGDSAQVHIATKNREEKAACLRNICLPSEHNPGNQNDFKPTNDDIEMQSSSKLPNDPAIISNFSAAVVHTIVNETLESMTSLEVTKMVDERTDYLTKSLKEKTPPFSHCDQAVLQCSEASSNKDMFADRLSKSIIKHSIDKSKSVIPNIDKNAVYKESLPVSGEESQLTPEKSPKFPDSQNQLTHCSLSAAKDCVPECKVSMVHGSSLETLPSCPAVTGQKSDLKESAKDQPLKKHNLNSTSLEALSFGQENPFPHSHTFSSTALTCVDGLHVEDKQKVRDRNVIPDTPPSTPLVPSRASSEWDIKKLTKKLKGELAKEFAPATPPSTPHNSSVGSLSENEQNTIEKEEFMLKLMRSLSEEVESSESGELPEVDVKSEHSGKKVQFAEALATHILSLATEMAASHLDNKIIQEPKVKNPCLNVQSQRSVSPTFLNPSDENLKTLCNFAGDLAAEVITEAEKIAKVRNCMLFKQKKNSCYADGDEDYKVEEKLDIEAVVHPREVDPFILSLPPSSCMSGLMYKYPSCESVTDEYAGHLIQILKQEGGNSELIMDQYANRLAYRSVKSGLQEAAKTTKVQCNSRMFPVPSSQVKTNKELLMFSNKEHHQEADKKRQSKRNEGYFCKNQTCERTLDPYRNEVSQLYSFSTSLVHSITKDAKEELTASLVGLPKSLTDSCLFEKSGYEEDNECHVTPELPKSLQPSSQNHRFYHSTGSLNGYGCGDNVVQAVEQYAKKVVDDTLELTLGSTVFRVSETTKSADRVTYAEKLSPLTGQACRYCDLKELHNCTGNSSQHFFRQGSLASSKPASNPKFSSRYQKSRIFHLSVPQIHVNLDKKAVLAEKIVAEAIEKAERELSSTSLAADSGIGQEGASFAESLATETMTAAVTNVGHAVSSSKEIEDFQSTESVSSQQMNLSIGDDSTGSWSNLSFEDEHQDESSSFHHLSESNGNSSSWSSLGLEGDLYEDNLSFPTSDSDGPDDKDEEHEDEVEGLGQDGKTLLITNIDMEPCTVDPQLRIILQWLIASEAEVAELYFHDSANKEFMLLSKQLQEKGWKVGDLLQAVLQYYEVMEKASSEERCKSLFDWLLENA
inactive: ibrutinib 0.032 | [1] -0.111 | ralimetinib 0.058 | [2] -0.068 | [3] 0.054 | [4] 0.065 | [5] -0.015 | [6] -0.002 | [7] 0.003 | [8] 0.085 | vemurafenib -0.272 | [9] -0.029 | barasertib 0.082 | [10] 0.051 | volasertib 0.038 | [11] -0.055 | [12] 0.044 | [13] -0.024 | saracatinib 0.028 | sotrastaurin -0.103

ASB6 (UniProt Q9NWX5)
active: [10] 0.651
inactive: ibrutinib -0.04 | [1] -0.087 | ralimetinib 0.027 | [2] -0.013 | [3] 0.001 | [4] -0.13 | [5] -0.007 | [6] 0.055 | [7] -0.052 | [8] 0.01 | vemurafenib -0.249 | [9] -0.039 | barasertib 0.109 | volasertib -0.026 | [11] -0.002 | [12] 0.182 | [13] 0.075 | saracatinib -0.05 | sotrastaurin -0.01

AMMECR1 (UniProt Q9Y4X0)
inactive: ibrutinib -0.021 | [1] -0.008 | ralimetinib 0.006 | [2] -0.016 | [3] 0.014 | [4] 0.009 | [5] -0.01 | [6] -0.003 | [7] -0.027 | [8] -0.039 | vemurafenib 0.067 | [9] 0 | barasertib 0.008 | [10] -0.019 | volasertib -0.03 | [11] -0.026 | [12] -0.012 | [13] 0.032 | saracatinib 0 | sotrastaurin 0.008

ARFGAP1 (UniProt Q8N6T3)
inactive: ibrutinib -0.118 | [1] 0.06 | ralimetinib -0.018 | [2] -0.203 | [3] 0.019 | [4] 0.408 | [5] 0.136 | [6] -0.062 | [7] 0.061 | [8] -0.045 | vemurafenib 0.063 | [9] -0.01 | barasertib 0.225 | [10] 0.204 | volasertib -0.02 | [11] 0.171 | [12] 0.001 | [13] 0.029 | saracatinib 0.056 | sotrastaurin -0.07

ALDH18A1 isoform 2 (UniProt P54886)
inactive: ralimetinib -0.308 | [2] -0.245 | [5] -0.378 | [6] 0.03 | [7] 0.19 | vemurafenib 0.308 | [11] 0.043 | saracatinib 0.13 | sotrastaurin 0.121

ABCA3 (UniProt Q99758)
UniProt Q99758, sequence (Q99758 whole entry, looked up): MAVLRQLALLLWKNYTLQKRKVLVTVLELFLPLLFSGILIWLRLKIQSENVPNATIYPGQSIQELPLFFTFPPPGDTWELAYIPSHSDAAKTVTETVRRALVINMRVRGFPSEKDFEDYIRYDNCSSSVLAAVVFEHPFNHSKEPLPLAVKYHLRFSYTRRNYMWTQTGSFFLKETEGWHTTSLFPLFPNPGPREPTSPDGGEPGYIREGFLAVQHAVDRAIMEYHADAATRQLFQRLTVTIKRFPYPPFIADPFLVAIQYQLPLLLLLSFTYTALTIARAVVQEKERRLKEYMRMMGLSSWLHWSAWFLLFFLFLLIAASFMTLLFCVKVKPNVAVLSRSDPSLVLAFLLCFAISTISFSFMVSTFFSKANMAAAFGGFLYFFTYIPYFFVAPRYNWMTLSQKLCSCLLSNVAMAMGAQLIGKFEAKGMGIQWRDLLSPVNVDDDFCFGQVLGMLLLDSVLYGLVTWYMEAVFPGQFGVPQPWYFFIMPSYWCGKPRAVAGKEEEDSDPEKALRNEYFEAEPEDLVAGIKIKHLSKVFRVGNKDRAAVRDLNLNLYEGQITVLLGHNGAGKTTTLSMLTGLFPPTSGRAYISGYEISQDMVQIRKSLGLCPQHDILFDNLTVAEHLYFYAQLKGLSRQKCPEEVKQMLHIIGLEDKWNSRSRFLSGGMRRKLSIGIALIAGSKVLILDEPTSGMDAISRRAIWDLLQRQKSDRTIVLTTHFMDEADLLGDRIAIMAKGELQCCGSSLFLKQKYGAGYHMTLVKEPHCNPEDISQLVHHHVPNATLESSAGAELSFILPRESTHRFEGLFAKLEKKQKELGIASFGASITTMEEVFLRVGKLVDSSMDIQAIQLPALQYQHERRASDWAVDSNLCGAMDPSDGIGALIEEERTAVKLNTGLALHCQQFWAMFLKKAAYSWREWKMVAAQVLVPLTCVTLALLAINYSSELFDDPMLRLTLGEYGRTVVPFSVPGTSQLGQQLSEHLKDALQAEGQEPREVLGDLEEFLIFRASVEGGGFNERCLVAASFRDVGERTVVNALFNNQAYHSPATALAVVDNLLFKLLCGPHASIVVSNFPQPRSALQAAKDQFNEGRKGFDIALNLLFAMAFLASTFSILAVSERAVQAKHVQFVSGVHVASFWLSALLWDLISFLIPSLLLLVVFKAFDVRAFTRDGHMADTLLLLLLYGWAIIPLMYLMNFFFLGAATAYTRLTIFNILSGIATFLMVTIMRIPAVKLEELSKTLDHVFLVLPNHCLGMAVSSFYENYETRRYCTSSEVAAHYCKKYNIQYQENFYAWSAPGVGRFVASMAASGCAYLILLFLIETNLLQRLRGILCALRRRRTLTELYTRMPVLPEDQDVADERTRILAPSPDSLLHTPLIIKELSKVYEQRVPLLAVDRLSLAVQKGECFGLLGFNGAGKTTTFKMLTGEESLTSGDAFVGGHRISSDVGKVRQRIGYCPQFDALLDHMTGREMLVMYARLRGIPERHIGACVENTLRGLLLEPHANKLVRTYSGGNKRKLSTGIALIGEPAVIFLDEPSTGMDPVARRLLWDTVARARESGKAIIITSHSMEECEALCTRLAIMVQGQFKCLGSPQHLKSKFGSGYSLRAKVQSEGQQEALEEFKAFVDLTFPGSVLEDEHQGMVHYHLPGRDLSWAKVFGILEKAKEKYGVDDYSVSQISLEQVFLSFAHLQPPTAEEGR
inactive: ibrutinib -0.036 | [1] -0.002 | ralimetinib -0.041 | [2] -0.13 | [3] -0.023 | [5] -0.112 | [6] 0.062 | [7] -0.028 | [8] 0.128 | vemurafenib 0.114 | [9] -0.044 | barasertib 0.057 | [10] -0.009 | volasertib 0.089 | [11] -0.163 | [12] -0.086 | [13] 0.051 | saracatinib -0.05 | sotrastaurin 0.031

ANKRD10 (UniProt Q9NXR5)
UniProt Q9NXR5, sequence (Q9NXR5 whole entry, looked up): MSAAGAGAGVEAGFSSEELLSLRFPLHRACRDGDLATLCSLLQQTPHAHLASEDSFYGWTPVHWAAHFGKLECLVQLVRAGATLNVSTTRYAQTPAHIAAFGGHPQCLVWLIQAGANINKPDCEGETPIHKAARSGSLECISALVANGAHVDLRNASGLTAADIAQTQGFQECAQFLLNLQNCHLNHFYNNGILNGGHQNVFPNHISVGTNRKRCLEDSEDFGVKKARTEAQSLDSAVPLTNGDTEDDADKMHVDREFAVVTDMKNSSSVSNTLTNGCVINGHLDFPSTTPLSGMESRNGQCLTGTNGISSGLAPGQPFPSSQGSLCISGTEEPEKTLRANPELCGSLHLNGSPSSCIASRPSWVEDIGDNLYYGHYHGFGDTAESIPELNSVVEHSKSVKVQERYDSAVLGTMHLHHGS
inactive: ibrutinib -0.076 | [1] -0.172 | ralimetinib 0.005 | [2] 0.042 | [3] -0.023 | [4] 0.046 | [5] 0.004 | [6] -0.008 | [7] 0.046 | [8] -0.085 | vemurafenib 0.056 | [9] -0.035 | barasertib 0.137 | volasertib 0.1 | [11] 0.115 | [12] -0.19 | [13] -0.022 | saracatinib 0.017 | sotrastaurin 0.01

AMDHD2 (UniProt Q9Y303)
UniProt Q9Y303, sequence (Q9Y303 whole entry, looked up): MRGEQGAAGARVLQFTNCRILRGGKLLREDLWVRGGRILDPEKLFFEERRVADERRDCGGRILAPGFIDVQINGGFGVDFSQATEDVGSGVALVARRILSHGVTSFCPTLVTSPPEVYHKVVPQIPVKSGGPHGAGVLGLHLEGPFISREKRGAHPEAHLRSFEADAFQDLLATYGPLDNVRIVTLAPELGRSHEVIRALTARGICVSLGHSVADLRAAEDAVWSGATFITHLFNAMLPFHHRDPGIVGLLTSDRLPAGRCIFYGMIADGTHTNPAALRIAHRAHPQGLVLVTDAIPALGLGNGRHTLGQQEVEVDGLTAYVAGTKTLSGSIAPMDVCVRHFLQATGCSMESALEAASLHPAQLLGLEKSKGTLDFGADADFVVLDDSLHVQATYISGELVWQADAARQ
inactive: [6] 0.014 | vemurafenib -0.128 | [12] -0.116 | [13] 0.052 | sotrastaurin 0.047

AP3D1 isoform 2 (UniProt O14617)
inactive: [1] -0.085 | [3] 0.09 | [4] 0.127 | [8] 0.053 | vemurafenib 0.002 | [9] -0.085 | volasertib -0.012 | [12] -0.231 | [13] 0.058

ALDH3A1 (UniProt P30838)
inactive: [1] -0.197 | ralimetinib -0.274 | [2] -0.259 | [3] 0.04 | [6] 0.432 | [7] -0.001 | [8] -0.119 | [9] 0.014 | volasertib 0.035 | [11] -0.399 | [12] -0.618 | [13] 0.216 | sotrastaurin -0.007
active: [5] 1.23 | saracatinib 1.2
